From PubChem BioAssay
The source made the active and inactive calls. Unless noted, no rule for the calls is given here.

Key:
[1] = circadian clock period modulators, cell-based, LOPAC library, luminescence reporter (AID 2774); conditions: circadian reporter cells, at 7 µM, actives lie on both sides;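 also: values are relative to mean of DMSO wells on each plate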
[2] = test system: Hepatitis C virus NS3 helicase; assay: HCV NS3 helicase inhibitors, primary screen, biochemical, fluorescence polarization, LOPAC1280 library (AID 687035; in the data active = inhibition above about 37%); conditions: Purified HCV NS3 helicase, Cy5-dT15 ssDNA binding fluorescence polarization; stronger effect = higher value; concentration not given here
[3] = Cy5 fluorescence quenching or enhancement artefacts, artefact control for HCV NS3 helicase inhibitor project, biochemical, LOPAC1280 (AID 687037); conditions: Cy5-DNA-NS3h complex fluorescence interference counterscreen
[4] = sensitizers of A549 cells to miR-34 induction, primary screen, imaging, A549 dox-inducible miR-34, nuclei and caspase counts (AID 1347080;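 active = compounds whose cell count with miR-34 switched on is under 0.7 times the count with it off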); conditions: A549 miR-34 inducible, Hoechst nuclei count, 48 h
[5] = phospholipid biosynthesis inhibitors in animal cells, primary screen, cell-based, LOPAC library, screen 4 (AID 1347384); conditions: phospholipid biosynthesis inhibition screen, at 10 µM
[6] = viability rescue of complex I mutant cybrids, primary screen, cell-based, galactose medium, ATP luminescence (AID 1645843;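 active = z-score of at least 1.8 in each of two replicates, scored against plate mean and spread of sample wells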;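 also: positive z means more ATP and so rescue of galactose-driven cybrid death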); conditions: complex I mutant cybrid cells, 72 h, stronger effect = higher value
[7] = stronger effect = lower value, cell number ratio, induced over uninduced
[8] = measured here: relative caspase fold change +Dox/-Dox
[9] = measured here: total cells with miR-34 induction, stronger effect = lower value
[10] = measured here: total cells without miR-34 induction

| SMILES | period change [1] | inhibition [2] | fluorescence ratio (interference) [3] | fold change [4, 7] | fold change [4, 8] | cell count [4, 9] | cell count [4, 10] | outcome [5] | z-score [6] |
| --- | --- | --- | --- | --- | --- | --- | --- | --- | --- |
| O=C(O)C1CN(CCCP(=O)(O)O)CCN1 (centres undefined) | 0.255 h (inactive) | 1% (inactive) | 1 (inactive) | 0.99 (inactive) | 1.52 | 10000 | 10100 | inactive | 0.45 (inactive) |
| C=CC[C@H](N)C(=O)O | -0.185 h (inactive) | -3% (inactive) | 1 (inactive) | 0.944 (inactive) | 0.719 | 9830 | 10400 | inactive | 0.62 (inactive) |
| CCCCOC(=O)NS(=O)(=O)c1sc(CC(C)C)cc1-c1ccc(Cn2c(CC)nc3c(C)cc(C)nc32)cc1 | -0.005 h (inactive) | -1% (inactive) | 1 (inactive) | 0.772 (inactive) | 0.69 | 4700 | 6080 | inactive | -1.28 (inactive) |
| Nc1nc2c(ncn2[C@@H]2O[C@H](CO)[C@@H](O)[C@@H]2O)c(=O)[nH]1 |  | -2% (inactive) | 1 (inactive) | 0.934 (inactive) | 1.54 | 8710 | 9330 | inactive | 4.94 (active) |
| CN(C)CCCc1cc(C(=O)Nc2ccc(-c3ccncc3)cc2)ccc1O |  | -1% (inactive) | 1 (inactive) | 1 (inactive) | 1.13 | 7450 | 7450 | inactive | 1.58 (inactive) |
| O=C1/C(=C/c2ccsc2)CC/C1=C\c1cccs1 |  | -4% (inactive) | 1 (inactive) | 0.99 (inactive) | 1.31 | 9920 | 10000 | inactive | 1.23 (inactive) |
| NC[C@@H]1O[C@H](c2ccccc2)Cc2c1ccc(O)c2O |  | -3% (inactive) | 0.9 (inactive) | 0.966 (inactive) | 1.26 | 9490 | 9820 | inactive | -1.3 (inactive) |
| CNCCc1cnc(CCC(c2ccccc2)c2ccccc2)[nH]1 |  | -4% (inactive) | 1 (inactive) | 1.13 (inactive) | 0.656 | 5430 | 4810 | inactive | -0.725 (inactive) |
| Cc1cc(NC2CCCCC2)nc(-n2nc(C)cc2C)n1 |  | -5% (inactive) | 1 (inactive) | 1.09 (inactive) | 0.728 | 9360 | 8610 | inactive | -1.04 (inactive) |
| C=CCNc1ncnc2ccc(Br)cc12 |  | 0% (inactive) | 1 (inactive) | 0.949 (inactive) | 0.896 | 7410 | 7810 | inactive | -1.29 (inactive) |
| CC(=O)/C=C1\C(=O)N(C)c2ccccc21 |  | -2% (inactive) | 0.9 (inactive) | 0.98 (inactive) | 1.31 | 6920 | 7060 | inactive | -1.48 (inactive) |
| CC[n+]1c(/C=C/C=C2/N(C)c3ccccc3C2(C)C)sc2ccccc21 |  | 1% (inactive) | 0.9 (inactive) | 1.18 (inactive) | 0.865 | 1270 | 1080 | inactive | -1.04 (inactive) |
| C[C@](Cc1ccc(O)c(O)c1)(NN)C(=O)O |  | -4% (inactive) | 1 (inactive) | 0.947 (inactive) | 1.36 | 9110 | 9620 | inactive | -1.02 (inactive) |
| COc1ccc(CCn2nnnc2C2(c3ccc(C)cc3)CC2)cc1 |  | -4% (inactive) | 1.1 (inactive) | 1.09 (inactive) | 0.893 | 8770 | 8010 | inactive | -0.23 (inactive) |
| CCCC(CCC)C(=O)OC1CC2CCC(C1)[N+]2(C)C (centres undefined) |  | 0% (inactive) | 1.1 (inactive) | 0.959 (inactive) | 1.54 | 9840 | 10300 | inactive | -0.005 (inactive) |
| O=c1[nH]c(=S)[nH]c(-c2ccccc2)c1Cc1c(O)ccc2ccccc12 |  | 0% (inactive) | 1 (inactive) | 0.946 (inactive) | 1.58 | 8710 | 9210 | inactive | 0.53 (inactive) |
| C=C1C[C@@]23CC[C@H]4[C@@](C)(CCC[C@@]4(C)C(=O)OC4OC(CO)C(O)C(O)C4O)[C@@H]2CC[C@]1(OC1OC(CO)C(O)C(O)C1OC1OC(CO)C(O)C(O)C1O)C3 (some centres undefined) |  | -1% (inactive) | 1 (inactive) | 1.06 (inactive) | 0.521 | 10700 | 10100 | inactive | 0.675 (inactive) |
| O=C(CCCCCN1CCN(c2ccccc2-c2ccccc2)CC1)NC1CCCc2ccccc21 (centres undefined) |  | 0% (inactive) | 1 (inactive) | 1.17 (inactive) | 1.11 | 6130 | 5250 | inactive | -1.38 (inactive) |
| COc1ccc(/C=C2\COc3ccc(C)cc3C2=O)cc1O |  | 1% (inactive) | 1 (inactive) | 1.16 (inactive) | 2.59 | 3090 | 2660 | inactive | -1.36 (inactive) |
| Clc1ccc(N2CCN(Cc3cc4ccccn4n3)CC2)cc1 |  | -6% (inactive) | 0.9 (inactive) | 1.01 (inactive) | 1.14 | 9670 | 9570 | inactive | -1.08 (inactive) |
| COc1ccc(-c2cc3ncc(C)n3c(Nc3ncccc3C(N)=O)n2)cc1OC |  | -1% (inactive) | 1 (inactive) | 0.944 (inactive) | 1.3 | 8700 | 9220 | inactive | 0.16 (inactive) |
| CCN(CC)CCNC(=O)c1ccc(NS(C)(=O)=O)cc1 |  | -2% (inactive) | 1.1 (inactive) | 1.02 (inactive) | 0.826 | 10400 | 10100 | inactive | 0.325 (inactive) |
